Results on 9 compounds are retold here after publication PMC11062922 (Nature Chemical Biology, 2023).

Holding throughout (design): species or system human, MV4-11 + K-562 + COLO205 + SK-N-BE2 + OVCAR-8
One experiment has as its system DDR1. The settings on record: read-out: apparent Kd, n = 1.
In a further experiment the test system is TEC. The conditions noted are these: read-out: apparent Kd, n = 1.
In another experiment the test system is CDK10. The conditions noted are these: read-out: apparent Kd, n = 1.
A further experiment deals with IKBKE. The settings on record: read-out: apparent Kd, n = 1.
The test system of a further experiment is MAP4K3. The conditions noted are these: read-out: apparent Kd, n = 1.
A further experiment concerns MAP4K5. The conditions noted are these: read-out: apparent Kd, compound concentrations: 100 nM and 1000 nM (sheet 'Samples'), n = 1.
The test system of a further experiment is NEK9. The settings on record: read-out: apparent Kd, compound concentrations: 100 nM and 1000 nM (sheet 'Samples'), n = 1.
In a further experiment the test system is RPS6KA1. The settings on record: read-out: apparent Kd, n = 1.
The subject of another experiment is SLK. The conditions noted are these: read-out: apparent Kd, n = 1.
The test system of another experiment is MAP4K2. The settings on record: read-out: apparent Kd, n = 1.
For a further experiment, the system named is TGFBR1. The settings on record: read-out: apparent Kd, n = 1.
Another experiment deals with TP53RK. The settings on record: read-out: apparent Kd, compound concentrations: 100 nM and 1000 nM (sheet 'Samples'), n = 1.
In another experiment the test system is AKT2. The conditions noted are these: read-out: apparent Kd, compound concentrations: 100 nM and 1000 nM (sheet 'Samples'), n = 1.
For another experiment, the system named is ACVR1. The settings on record: read-out: apparent Kd; compound concentrations: 100 nM and 1000 nM (sheet 'Samples'), CATDS: 5.7443356978904197E-3; n = 1.
The test system of the next experiment is PIK3C2A. The conditions noted are these: read-out: apparent Kd; compound concentrations: 100 nM and 1000 nM (sheet 'Samples'), CATDS: 5.9586884702388498E-3; n = 1.
A further experiment concerns PIK3C3. The conditions noted are these: read-out: apparent Kd; compound concentrations: 100 nM and 1000 nM (sheet 'Samples'), CATDS: 6.1778157574045199E-3; n = 1.
The subject of another experiment is PIM2. The conditions noted are these: read-out: apparent Kd; compound concentrations: 100 nM and 1000 nM (sheet 'Samples'), CATDS: 4.10108684490637E-3; n = 1.
The next experiment deals with STK11. The conditions noted are these: read-out: apparent Kd; compound concentrations: 100 nM and 1000 nM (sheet 'Samples'), CATDS: 3.27350856558018E-3; n = 1.
Where [1] appears, read: compound concentrations:100 nM and 1000 nM (sheet 'Samples').

SMILES strings stand for the structures. Like-named read-outs stand apart in the source and are kept apart here.

Take `CC(C)N1CCC(n2cnc(-c3ccc(F)cc3)c2-c2ccnc(N)n2)CC1` [SB-223132]: the potency estimated from few doses with DDR1 (setting [1]) was 928 nM.

Turning to `CN1C[C@@H]2Cn3c(c(C4=C(c5cn(C)c6ccccc56)C(=O)NC4=O)c4ccccc43)C[C@H]2C1.Cl` [RO0320234-001], the potency estimated from few doses with DDR1 (setting [1]) was 1520 nM; in the experiment with TEC (setting [1]) it was 1190 nM.

On to `COc1ccc(Nc2ncc(C#N)c(Nc3ccccc3C(N)=O)n2)cc1N1CCN(C)CC1.Cl` [GSK1558669A], for which the potency estimated from few doses in the experiment with CDK10 (compound concentrations: 100 nM and 1000 nM (sheet 'Samples'), CATDS: 6.1619993305959599E-3) is 1450 nM; with DDR1 (compound concentrations: 100 nM and 1000 nM (sheet 'Samples'), CATDS: 8.5132006877523293E-3), 319 nM; with IKBKE (compound concentrations: 100 nM and 1000 nM (sheet 'Samples'), CATDS: 7.4158435365071704E-3), 548 nM; in the experiment with MAP4K3 (compound concentrations: 100 nM and 1000 nM (sheet 'Samples'), CATDS: 1.16453060646116E-2) it was 123 nM; with MAP4K5 (CATDS: 7.4217938627351198E-3) it was 546 nM; with NEK9 (CATDS: 1.04770728264292E-2), 164 nM. In addition, the potency estimated from few doses was 148 nM in the experiment with RPS6KA1 (compound concentrations: 100 nM and 1000 nM (sheet 'Samples'), CATDS: 1.0869541528388701E-2); 84.7 nM in the experiment on SLK (compound concentrations: 100 nM and 1000 nM (sheet 'Samples'), CATDS: 1.35175429318502E-2).

In the case of `Cc1cccc(-c2nc(Nc3ccncc3)c3sccc3n2)n1` [GW869641X], the potency estimated from few doses in the experiment on MAP4K2 (setting [1]) was 669 nM.

For the compound `Cc1ccc2c(-c3ccncc3)c(-c3ccc(F)cc3)nn2c1.Cl` [GW461484A], in the experiment with CDK10 (setting [1]), the potency estimated from few doses is 1410 nM.

On to `CNC(=O)c1ccccc1Nc1nc(Nc2ccc(N3CCOCC3)cc2)ncc1Cl.Cl` [GSK1576028A], for which the potency estimated from few doses is 1540 nM in the experiment with IKBKE (setting [1]); 1670 nM in the experiment with MAP4K3 (setting [1]); 683 nM with RPS6KA1 (setting [1]); 1120 nM in the experiment with SLK (setting [1]); 57.7 nM in the experiment on TEC (setting [1]); 780 nM in the experiment on TGFBR1 (setting [1]).

Turning to `CONC1=NC(=O)/C(=C/c2ccc3ncccc3c2)S1` [RO4613269-000], the potency estimated from few doses with TP53RK (CATDS: 0.12819898124354101) was 2200 nM.

`CCn1c(-c2nonc2N)nc2c(-c3ccccc3)ncc(OCCCN)c21.CCn1c(-c2nonc2N)nc2c(-c3ccccc3)ncc(OCCCN)c21.O=C(O)C(F)(F)F.O=C(O)C(F)(F)F` [GSK260205A]: the potency estimated from few doses with AKT2 (CATDS: 4.8057080770149398E-2) was 339 nM.

With `Cn1ncc2c(N)ncnc21` [SKF-18267], the potency estimated from few doses was 627 nM in the experiment with ACVR1; 780 nM in the experiment with AKT2 (CATDS: 5.1088836681336602E-3); 876 nM in the experiment with DDR1 (compound concentrations: 100 nM and 1000 nM (sheet 'Samples'), CATDS: 4.82198778497934E-3); 1060 nM in the experiment with IKBKE (compound concentrations: 100 nM and 1000 nM (sheet 'Samples'), CATDS: 4.4054249402622498E-3); 885 nM with MAP4K2 (compound concentrations: 100 nM and 1000 nM (sheet 'Samples'), CATDS: 4.7977079984097802E-3); 1450 nM with MAP4K3 (compound concentrations: 100 nM and 1000 nM (sheet 'Samples'), CATDS: 3.8804201859816102E-3). In addition, the potency estimated from few doses in the experiment with MAP4K5 (CATDS: 3.7006195337176699E-3) is 1650 nM; in the experiment with NEK9 (CATDS: 5.3187042778019703E-3), 722 nM; with PIK3C2A, 587 nM; in the experiment with PIK3C3, 552 nM; in the experiment with PIM2, 1260 nM; in the experiment with RPS6KA1 (compound concentrations: 100 nM and 1000 nM (sheet 'Samples'), CATDS: 4.0621123256608799E-3) it was 1290 nM. In addition, the potency estimated from few doses with SLK (compound concentrations: 100 nM and 1000 nM (sheet 'Samples'), CATDS: 4.0721330084515098E-3) is 1280 nM; in the experiment on STK11 it was 2430 nM; in the experiment with TEC (compound concentrations: 100 nM and 1000 nM (sheet 'Samples'), CATDS: 5.5600102138742497E-3) it was 665 nM; in the experiment with TGFBR1 (compound concentrations: 100 nM and 1000 nM (sheet 'Samples'), CATDS: 5.0317884305657503E-3) it was 804 nM; with TP53RK (CATDS: 3.61485371112703E-3), 1760 nM.
